Experimental data taken from PubChem BioAssay AID651710 (Broad Institute, 2012).
Where “and” joins values, the source holds several entries; their conditions need not be identical. Equal entries are not always repeated. Among all 360,000 compounds or so, about 1,600 (0.44%) were called active.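 Rule for the calls: active = every replicate showing at least 50% inhibition; inconclusive = mean inhibition at least 50% but not in every replicate; inactive = the rest.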 The entries come from a sample that favours actives as a whole. The source holds several records for some structures; these can differ, active in one and inactive in another.

target: DNA repair protein RAD52 homolog (Homo sapiens) (UniProt P43351); test: RAD52 DNA annealing inhibitors, primary screen, biochemical, FRET, single point, set 2 (AID 651710); details: recombinant RAD52 DNA annealing, FRET fluorescence; at 18.7 µM; stronger effect = higher value
Sequence (P43351 whole entry, looked up): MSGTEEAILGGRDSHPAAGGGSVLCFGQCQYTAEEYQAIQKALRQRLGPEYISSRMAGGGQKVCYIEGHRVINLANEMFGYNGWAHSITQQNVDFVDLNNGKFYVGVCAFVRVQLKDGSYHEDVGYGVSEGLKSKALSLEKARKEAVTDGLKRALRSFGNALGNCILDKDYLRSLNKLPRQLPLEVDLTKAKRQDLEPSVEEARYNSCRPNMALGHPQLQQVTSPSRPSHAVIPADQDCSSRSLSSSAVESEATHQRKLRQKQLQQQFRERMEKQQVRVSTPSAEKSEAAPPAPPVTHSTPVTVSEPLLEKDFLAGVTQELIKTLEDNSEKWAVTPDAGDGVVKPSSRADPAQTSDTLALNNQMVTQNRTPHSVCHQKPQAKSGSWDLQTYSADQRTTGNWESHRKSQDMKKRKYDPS

Row | SMILES | inhibition
1 | C[C@@H]1CN([C@@H](C)CO)S(=O)(=O)c2ccc(/C=C/c3ccccc3)cc2O[C@H]1CN(C)C(=O)C1CC1 | 14.6% (inactive)
2 | CCCNC(=O)[C@@H]1[C@@H](CO)[C@@H]2Cn3c(cccc3=O)[C@H]1N2C(=O)C1CC1 | -0.051% (inactive)
3 | N#Cc1ccc(-c2ccc(C3[C@@H]4CN(S(=O)(=O)c5ccccc5F)C[C@H]3N4)cc2)cc1 (some centres undefined) | -15.8% (inactive) and -46.3% (inactive)
4 | COC(=O)N(C)C[C@@H]1OCc2cnnn2CCCC(=O)N([C@@H](C)CO)C[C@@H]1C | 0.525% (inactive) and 0.31% (inactive)
5 | O=C(NCCN1CCOCC1)c1cccc(S(=O)(=O)Nc2ccc(F)cc2)c1 | 2.89% (inactive)
6 | c1ccc2cc3c(NCCN4CCOCC4)ccnc3cc2c1 | 79% (active)
7 | C[C@@H]1CCCCO[C@H](CN(C)S(=O)(=O)c2cccs2)[C@H](C)CN([C@@H](C)CO)C(=O)c2cc(NS(=O)(=O)c3cccs3)ccc2O1 | -2.6% (inactive)
8 | Cc1onc(-c2ccccc2)c1C(=O)N=C(N)c1ccc(Cl)cc1 | -19.5% (inactive)
9 | CO[C@H]1CN(C)C(=O)c2ccc(NC(=O)Nc3ccc(F)cc3)cc2OC[C@@H](C)NC[C@H]1C | -5.12% (inactive)
10 | C=Cn1cc[n+](CC(=O)c2ccc(OC)c(OC)c2)c1 | 98% (active)
11 | C[C@H]1CN([C@@H](C)CO)S(=O)(=O)c2ccc(-c3ccccc3)cc2O[C@H]1CN(C)C(=O)CC1CC1 | 5.01% (inactive)
12 | O=C(/C=C/c1cn(-c2ccccc2)nc1-c1ccc2c(c1)OCCO2)NCCCN1CCOCC1 | 50.5% (active)
13 | C[C@@H]1CCCCO[C@H](CN(C)Cc2ccc(C(F)(F)F)cc2)[C@H](C)CN([C@H](C)CO)C(=O)c2cc(NC(=O)Nc3ccc(F)cc3)ccc2O1 | -10% (inactive)
14 | CCCNC(=O)N(C)C[C@H]1Oc2cc(C#CC(C)(C)O)ccc2S(=O)(=O)N([C@H](C)CO)C[C@@H]1C | -3.15% (inactive)
15 | CO[C@H]1CN(C)C(=O)c2cc(NC(=O)Nc3ccccc3)ccc2OC[C@@H](C)N(C(=O)Nc2c(C)noc2C)C[C@@H]1C | 8.84% (inactive)
16 | Nc1ccc(OCC(O)C[n+]2ccc(CCS(=O)(=O)[O-])cc2)cc1 (centres undefined) | 58.1% (active)
17 | COc1ccccc1C#Cc1ccc([C@@H]2[C@H](CO)N3CCCCN(C(=O)C4CC4)C[C@@H]23)cc1 | 38.4% (inactive)
18 | CC1=NNC(=O)C1CCC(=O)N/N=C\c1ccc(Cl)c(Cl)c1 (centres undefined) | -0.875% (inactive)
19 | C[C@H](CO)N1C[C@H](C)[C@H](CN(C)Cc2ccc(C(F)(F)F)cc2)OCCCC[C@H](C)Oc2ccc(NS(=O)(=O)c3ccc(Cl)cc3)cc2C1=O | 5.56% (inactive)
20 | O=C(NCCN1CCOCC1)c1ccc2c(c1)N(Cc1cccc(Cl)c1)C(=O)c1ccccc1S2(=O)=O | -15.4% (inactive)
21 | COc1ccccc1C(=O)Nc1ccc2c(c1)C(=O)N(C)C[C@@H](OC)[C@@H](C)CN(CC1CC1)[C@@H](C)CO2 | 14.3% (inactive)
22 | CO[C@@H]1CN(C)C(=O)c2cc(NC(=O)C3CC3)ccc2OC[C@@H](C)N(Cc2ccc(F)cc2)C[C@@H]1C | -6.33% (inactive)
23 | CCN(CC)CCOc1ccc2c(c1)C(=NNC(=O)c1ccccn1)c1cc(OCCN(CC)CC)ccc1-2 | 108% (active)
24 | CCN1CCCC1CNC(=O)c1cc2cc(OC)c(OC)cc2[nH]1 (centres undefined) | 2.51% (inactive)
25 | CN(C)C(=O)C[C@@H]1C[C@H]2c3cc(NC(=O)Nc4ccccc4F)ccc3O[C@H]2[C@@H](CO)O1 | -10% (inactive)
26 | Cc1ccccc1-c1ccc(C2[C@@H]3CN(C(=O)C4CCCCC4)C[C@H]2N3)cc1 (some centres undefined) | 54.8% (active) and 0.102% (inactive)
27 | O=C1O[C@@H](c2ccccc2)[C@@H](c2ccccc2)N2[C@@H](c3ccccc3OCCO)[C@]3(C(=O)Nc4ccc(C#CC5(O)CCCCCC5)cc43)[C@@H](C(=O)N3CCCCCCC3)[C@H]12 | 6.97% (inactive)
28 | O=C(Cc1ccccn1)N[C@H]1CC[C@@H](CC(=O)N2CCCCC2)O[C@@H]1CO | -3.74% (inactive)
29 | COc1ccc(N(Cc2ccc(N(C)C)cc2)C(=O)c2ccc(S(C)(=O)=O)cc2)cc1 | 2.51% (inactive)
